# From the supplement of paper PMC8728848
# The entries come from a sample that favours the strongest signals as a whole.
# B1: PX9961W-pdi-543-27-543 (Parabacteroides distasonis) (protein)
# chain: EGNATTTSYFLNDQQAIDAIDGLYERFHQEGCYGRELFWEQGAACDIVWGRTRGYNSLATLAYTGDESPLRDVFSRMYSTMSRANWIIQELVKKEKGTTLTAVEKRSLGEAYFSRGWAHYLIAYRYGTDKQGVPFVRYEDFPDDYDNSIPPQQATVMDNYKLIIEDMDKAIAYLPIFESYDADNRGRAHQAAAVAFKAKTYAYWATWDATQWNNVIEMVNQLENNYNRDLAPTFAELFSSDLKDYWNAEYLWTIPSIGGALPGGTEFPGIILENKGWGKYNGWGQMKPSYDIYEEMAKDGKGNDRLVRSILEYNQEFPFFGETRKFWSTSDLEAGFMINKYMDAFKYSDPVGEGAVSANGDWPTVRVNFPIIRFAEMLLFRAEAYLMTGQADKATADINRIRLRSNLTPLTGTATMKDLYHERRCELAFEFTDHLFDLKRWNRSSNADIKTLADKELNAHPRIRRYEDRANPESAFTIIGYEDYTNKNAYQAHMMVFPYPSEEITKSNGQLKQNEGY
# Columns and labels:
# Assay in all cases: glycan array binding signal (z-score within array); higher = stronger binding
# Settings in all cases: glycan notation: IUPAC condensed, linker removed
# [1] = target: Fuc(a1-2)Gal(b1-4)GlcNAc
# Method in brief: (§1)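 The Consortium for Functional Glycomics database supplied 3228 glycan arrays, of which those lacking an available protein sequence were dropped. The binding signal, a within-array Z-score, was averaged across arrays of the same protein sequence and across linkers. Negative scores can be read as non-binding.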
# [2] = target: Fuc(a1-2)Gal(b1-4)GlcNAc(b1-3)Gal(b1-4)GlcNAc(b1-2)Man(a1-3)[Fuc(a1-2)Gal(b1-4)GlcNAc(b1-3)Gal(b1-4)GlcNAc(b1-2)Man(a1-6)]Man(b1-4)GlcNAc(b1-4)GlcNAc
# Method in brief: as §1
# [3] = target: Fuc(a1-2)[Gal(a1-3)]Gal(b1-3)GalNAc(b1-3)Gal(a1-4)Gal(b1-4)Glc
# Method in brief: as §1
# [4] = target: Fuc(a1-2)[GalNAc(a1-3)]Gal(b1-4)GlcNAc(b1-2)Man
# Method in brief: as §1
# [5] = target: Fuc(a1-4)GlcNAc
# Method in brief: as §1
# [6] = target: Gal(a1-3)Gal(b1-3)GlcNAc(b1-6)GalNAc
# Method in brief: as §1
# [7] = target: Gal(a1-3)[Gal(a1-4)]Gal(b1-4)GlcNAc
# Method in brief: as §1
# [8] = target: Gal(a1-4)GlcNAc
# Method in brief: as §1
# [9] = target: Gal(b1-3)GlcNAc(b1-3)Gal(b1-4)GlcNAc(b1-2)[Gal(b1-3)GlcNAc(b1-3)Gal(b1-4)GlcNAc(b1-6)]Man(a1-6)[Gal(b1-3)GlcNAc(b1-3)Gal(b1-4)GlcNAc(b1-2)Man(a1-3)]Man(b1-4)GlcNAc(b1-4)[Fuc(a1-6)]GlcNAc
# Method in brief: as §1
# [10] = target: Gal(b1-3)GlcNAc(b1-3)Gal(b1-4)GlcNAc(b1-6)[Gal(b1-3)GlcNAc(b1-3)]Gal(b1-4)Glc
# Method in brief: as §1
# [11] = target: Gal(b1-4)GlcNAc(b1-2)Man(a1-3)[Gal(b1-4)GlcNAc(b1-2)Man(a1-6)]Man(b1-4)GlcNAc(b1-4)GlcNAc
# Method in brief: as §1
# [12] = target: Gal(b1-4)GlcNAc(b1-2)[Gal(b1-4)GlcNAc(b1-4)]Man(a1-3)[GlcNAc(b1-4)][Gal(b1-4)GlcNAc(b1-2)Man(a1-6)]Man(b1-4)GlcNAc(b1-4)GlcNAc
# Method in brief: as §1
# [13] = target: Gal(b1-4)GlcNAc(b1-3)Gal(b1-4)GlcNAc(b1-3)Gal(b1-4)GlcNAc
# Method in brief: as §1
# [14] = target: Gal(b1-4)GlcNAc(b1-3)Gal(b1-4)GlcNAc(b1-3)Gal(b1-4)GlcNAc(b1-3)Gal(b1-4)GlcNAc(b1-3)Gal(b1-4)GlcNAc(b1-2)[Gal(b1-4)GlcNAc(b1-3)Gal(b1-4)GlcNAc(b1-3)Gal(b1-4)GlcNAc(b1-3)Gal(b1-4)GlcNAc(b1-3)Gal(b1-4)GlcNAc(b1-6)]Man(a1-6)[Gal(b1-4)GlcNAc(b1-3)Gal(b1-4)GlcNAc(b1-3)Gal(b1-4)GlcNAc(b1-3)Gal(b1-4)GlcNAc(b1-3)Gal(b1-4)GlcNAc(b1-2)Man(a1-3)]Man(b1-4)GlcNAc(b1-4)[Fuc(a1-6)]GlcNAc
# Method in brief: as §1
# [15] = target: Gal(b1-4)GlcNAc(b1-3)[GlcNAc(b1-6)]Gal(b1-4)GlcNAc
# Method in brief: as §1
# [16] = target: Gal(b1-4)GlcNAc(b1-6)GalNAc
# Method in brief: as §1
# [17] = target: Gal4S(b1-4)GlcNAc
# Method in brief: as §1
# [18] = target: GalNAc(a1-3)Gal
# Method in brief: as §1
# [19] = target: GalNAc(b1-4)GlcNAc(b1-3)GalNAc(b1-4)GlcNAc
# Method in brief: as §1
# [20] = target: GlcNAc(b1-3)Gal(b1-4)GlcNAc(b1-2)[GlcNAc(b1-3)Gal(b1-4)GlcNAc(b1-6)]Man(a1-6)[GlcNAc(b1-3)Gal(b1-4)GlcNAc(b1-2)Man(a1-3)]Man(b1-4)GlcNAc(b1-4)GlcNAc
# Method in brief: as §1
# [21] = target: GlcNAc(b1-3)Gal(b1-4)GlcNAc(b1-3)Gal(b1-4)GlcNAc(b1-2)Man(a1-3)[GlcNAc(b1-3)Gal(b1-4)GlcNAc(b1-3)Gal(b1-4)GlcNAc(b1-2)Man(a1-6)]Man(b1-4)GlcNAc(b1-4)GlcNAc
# Method in brief: as §1
# [22] = target: GlcNAc(b1-3)Gal(b1-4)GlcNAc(b1-3)Gal(b1-4)GlcNAc(b1-3)Gal(b1-4)GlcNAc(b1-2)Man(a1-3)[GlcNAc(b1-3)Gal(b1-4)GlcNAc(b1-3)Gal(b1-4)GlcNAc(b1-3)Gal(b1-4)GlcNAc(b1-2)Man(a1-6)]Man(b1-4)GlcNAc(b1-4)[Fuc(a1-6)]GlcNAc
# Method in brief: as §1
# [23] = target: GlcNAc(b1-3)Gal(b1-4)GlcNAc(b1-3)Gal(b1-4)GlcNAc(b1-3)Gal(b1-4)GlcNAc(b1-3)Gal(b1-4)GlcNAc(b1-2)Man(a1-3)[GlcNAc(b1-3)Gal(b1-4)GlcNAc(b1-3)Gal(b1-4)GlcNAc(b1-3)Gal(b1-4)GlcNAc(b1-3)Gal(b1-4)GlcNAc(b1-2)Man(a1-6)]Man(b1-4)GlcNAc(b1-4)[Fuc(a1-6)]GlcNAc
# Method in brief: as §1
binder,measurement,setting,value
B1,glycan array binding signal (z-score),[1],-0.724
same,glycan array binding signal (z-score),[2],0.321
same,glycan array binding signal (z-score),[3],-0.488
same,glycan array binding signal (z-score),[4],0.843
same,glycan array binding signal (z-score),[5],-0.806
same,glycan array binding signal (z-score),[6],-0.936
same,glycan array binding signal (z-score),[7],4.9
same,glycan array binding signal (z-score),[8],-0.436
same,glycan array binding signal (z-score),[9],3.68
same,glycan array binding signal (z-score),[10],2.47
same,glycan array binding signal (z-score),[11],0.803
same,glycan array binding signal (z-score),[12],-0.379
same,glycan array binding signal (z-score),[13],0.348
same,glycan array binding signal (z-score),[14],2.95
same,glycan array binding signal (z-score),[15],-1.13
same,glycan array binding signal (z-score),[16],0.97
same,glycan array binding signal (z-score),[17],-0.282
same,glycan array binding signal (z-score),[18],-0.723
same,glycan array binding signal (z-score),[19],-0.156
same,glycan array binding signal (z-score),[20],2.42
same,glycan array binding signal (z-score),[21],2.38
same,glycan array binding signal (z-score),[22],1.14
same,glycan array binding signal (z-score),[23],2.16
